Reference: PubChem BioAssay (NCATS)
Results filed as inconclusive are left out. Calls of active or inactive are those of the source. Calls come from the whole dose curve; as a rule, active = well fitted inhibition curve with a large enough effect; inconclusive = small, poorly fitted or top-dose-only effect; inactive = flat fitted curve, though single readings scatter.

Experiments:
CP269 = assay: qHTS profiling for inhibitors of Plasmodium falciparum proliferation (AID 504749); note: nearly all actives have a fitted effect of over 60% in size; settings: P. falciparum in erythrocytes, SYBR Green DNA, 72 h; series mostly up to 28.7 µM
Procedure, shortened: (§1)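 Each compound contacts P. falciparum-infected red blood cells for 72 h at 37 C; lysis buffer (Tris, EDTA, saponin, Triton X, SYBR Green I) is added and fluorescence measured next morning; values normalized to controls.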

CP286 = assay: as above; settings: P. falciparum in erythrocytes, SYBR Green DNA, 72 h; series mostly up to 28.7 µM
Procedure, shortened: as §1

CP291 = assay: as above; settings: P. falciparum in erythrocytes, SYBR Green DNA, 72 h; series mostly up to 28.7 µM
Procedure, shortened: as §1

CP297 = assay: as above; settings: P. falciparum in erythrocytes, SYBR Green DNA, 72 h; series mostly up to 28.7 µM
Procedure, shortened: as §1

CP305 = assay: as above; settings: P. falciparum in erythrocytes, SYBR Green DNA, 72 h; series mostly up to 28.7 µM
Procedure, shortened: as §1

CP315 = assay: as above; settings: P. falciparum in erythrocytes, SYBR Green DNA, 72 h; series mostly up to 28.7 µM
Procedure, shortened: as §1

CP325 = assay: as above; settings: P. falciparum in erythrocytes, SYBR Green DNA, 72 h; series mostly up to 28.7 µM
Procedure, shortened: as §1

CP329 = assay: as above; settings: P. falciparum in erythrocytes, SYBR Green DNA, 72 h; series mostly up to 28.7 µM
Procedure, shortened: as §1

CP335 = assay: as above; settings: P. falciparum in erythrocytes, SYBR Green DNA, 72 h; series mostly up to 28.7 µM
Procedure, shortened: as §1

DFO2036 = assay: as above; settings: P. falciparum in erythrocytes, SYBR Green DNA, 72 h; series mostly up to 28.7 µM
Procedure, shortened: as §1

DIV14 = assay: as above; settings: P. falciparum in erythrocytes, SYBR Green DNA, 72 h; series mostly up to 28.7 µM
Procedure, shortened: as §1

DIV17 = assay: as above; settings: P. falciparum in erythrocytes, SYBR Green DNA, 72 h; series mostly up to 28.7 µM
Procedure, shortened: as §1

DIV30 = assay: as above; settings: P. falciparum in erythrocytes, SYBR Green DNA, 72 h; series mostly up to 28.7 µM
Procedure, shortened: as §1

Dd2 = assay: as above; settings: P. falciparum in erythrocytes, SYBR Green DNA, 72 h; series mostly up to 28.7 µM
Procedure, shortened: as §1

ECU = assay: as above; settings: P. falciparum in erythrocytes, SYBR Green DNA, 72 h; series mostly up to 28.7 µM
Procedure, shortened: as §1

FAB9 = assay: as above; settings: P. falciparum in erythrocytes, SYBR Green DNA, 72 h; series mostly up to 28.7 µM
Procedure, shortened: as §1

GB4 = assay: as above; settings: P. falciparum in erythrocytes, SYBR Green DNA, 72 h; series mostly up to 28.7 µM
Procedure, shortened: as §1

HB3 = assay: as above; settings: P. falciparum in erythrocytes, SYBR Green DNA, 72 h; series mostly up to 28.7 µM
Procedure, shortened: as §1

ICS = assay: as above; settings: P. falciparum in erythrocytes, SYBR Green DNA, 72 h; series mostly up to 28.7 µM
Procedure, shortened: as §1

JCK = assay: as above; settings: P. falciparum in erythrocytes, SYBR Green DNA, 72 h; series mostly up to 28.7 µM
Procedure, shortened: as §1

N140 = assay: as above; settings: P. falciparum in erythrocytes, SYBR Green DNA, 72 h; series mostly up to 28.7 µM
Procedure, shortened: as §1

P93_24 = assay: as above; settings: P. falciparum in erythrocytes, SYBR Green DNA, 72 h; series mostly up to 28.7 µM
Procedure, shortened: as §1

P94_40 = assay: as above; settings: P. falciparum in erythrocytes, SYBR Green DNA, 72 h; series mostly up to 28.7 µM
Procedure, shortened: as §1

PAD = assay: as above; settings: P. falciparum in erythrocytes, SYBR Green DNA, 72 h; series mostly up to 28.7 µM
Procedure, shortened: as §1

PC15 = assay: as above; settings: P. falciparum in erythrocytes, SYBR Green DNA, 72 h; series mostly up to 28.7 µM
Procedure, shortened: as §1

PC26 = assay: as above; settings: P. falciparum in erythrocytes, SYBR Green DNA, 72 h; series mostly up to 28.7 µM
Procedure, shortened: as §1

PC49 = assay: as above; settings: P. falciparum in erythrocytes, SYBR Green DNA, 72 h; series mostly up to 28.7 µM
Procedure, shortened: as §1

SC27B = assay: as above; settings: P. falciparum in erythrocytes, SYBR Green DNA, 72 h; series mostly up to 28.7 µM
Procedure, shortened: as §1

TAB109 = assay: as above; settings: P. falciparum in erythrocytes, SYBR Green DNA, 72 h; series mostly up to 28.7 µM
Procedure, shortened: as §1

TAB113 = assay: as above; settings: P. falciparum in erythrocytes, SYBR Green DNA, 72 h; series mostly up to 28.7 µM
Procedure, shortened: as §1

TAB165 = assay: as above; settings: P. falciparum in erythrocytes, SYBR Green DNA, 72 h; series mostly up to 28.7 µM
Procedure, shortened: as §1

W2 = assay: as above; settings: P. falciparum in erythrocytes, SYBR Green DNA, 72 h; series mostly up to 28.7 µM
Procedure, shortened: as §1

astro = assay: Drug repurposing screens with cells derived from glioblastoma tumor samples (AID 1345199); settings: viability, ATP luminescence, 48 h; series mostly up to 45.9 µM; note: nearly all actives have a fitted effect of over 40% in size
Procedure, shortened: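 Primary testing used CD133+ neurospheres from four GBM patients, seven concentrations, 48 h exposure and ATP-based viability; confirmation added three slower-growing patient lines.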

Measured: Potency
Potency is the fitted concentration of half-maximal effect.

CCCCCCCCCC[N+](C)(C)CCCCCCCCCC
active: CP269 4.78 µM | CP286 2.51 µM | CP291 5.36 µM | CP297 6.75 µM | CP305 5.36 µM | CP315 16.9 µM | CP325 5.36 µM | CP329 6.75 µM | CP335 6.75 µM | DFO2036 5.01 µM | DIV14 3.01 µM | DIV17 3.01 µM | DIV30 8.49 µM | Dd2 8.91 µM | ECU 5.01 µM | FAB9 5.01 µM | GB4 3.38 µM | HB3 7.94 µM | ICS 2 µM | JCK 10 µM | N140 7.08 µM | P93_24 5.01 µM | P94_40 6.31 µM | PAD 8.91 µM | PC15 3.55 µM | PC26 5.36 µM | PC49 10 µM | SC27B 5.01 µM | TAB109 6.31 µM | TAB113 5.01 µM | TAB165 7.08 µM | W2 1.51 µM | astro 4.47 µM
